# High-throughput results (PubChem)
# Shown are actives, neighbours in structure and some others; about 11% of the full set was active somewhere.
# HEK cytotox = cytotoxic compounds in HEK 293 cells | 94,000 compounds, 6.6% hits | AID 1345083 | Potency, µM (top dose mostly 115 µM), without a hit: top-dose activity change, negative = cytotoxicity, actives largely listed as inhibitors | HEK 293 viability, ATP luminescence (CellTiter-Glo), 48-72 h; further: nearly all actives have a fitted effect of over 60% in size
#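 Viability of HEK 293 cells, plated at 250 cells/well, was judged by cellular ATP after compound treatment for 48 or 72 hr. Luminescence was imaged 10 min after CellTiter-Glo addition at room temperature.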
# 3T3 cytotox = cytotoxic compounds in NIH 3T3 cells; NIH 3T3 viability, CellTiter-Glo ATP luminescence, 48-72 h; Potency, µM (series often up to 96.7 µM), without a hit: at the highest dose activity change, negative = cytotoxicity, hits mostly inhibitors; AID 1345082; 94,000 compounds, 4.3% hits; further: nearly all actives have a fitted effect of over 55% in size
#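 Cytotoxicity was measured by CellTiter-Glo ATP luminescence after 48 or 72 h compound exposure at 37 °C. Mouse NIH 3T3 fibroblasts were seeded at 400 cells/well and dosed by 23 nL pin transfer.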
# Luciferase inh = Photinus pyralis luciferase inhibition. P08659. purified P. pyralis luciferase, luminescence, biochemical. Potency, µM (highest dose often 115 µM), hits mostly inhibitors. 76,000 compounds, 2.5% hits. AID 1347043; further: nearly all actives have a fitted effect of over 65% in size
# Target sequence (P08659 whole entry, looked up): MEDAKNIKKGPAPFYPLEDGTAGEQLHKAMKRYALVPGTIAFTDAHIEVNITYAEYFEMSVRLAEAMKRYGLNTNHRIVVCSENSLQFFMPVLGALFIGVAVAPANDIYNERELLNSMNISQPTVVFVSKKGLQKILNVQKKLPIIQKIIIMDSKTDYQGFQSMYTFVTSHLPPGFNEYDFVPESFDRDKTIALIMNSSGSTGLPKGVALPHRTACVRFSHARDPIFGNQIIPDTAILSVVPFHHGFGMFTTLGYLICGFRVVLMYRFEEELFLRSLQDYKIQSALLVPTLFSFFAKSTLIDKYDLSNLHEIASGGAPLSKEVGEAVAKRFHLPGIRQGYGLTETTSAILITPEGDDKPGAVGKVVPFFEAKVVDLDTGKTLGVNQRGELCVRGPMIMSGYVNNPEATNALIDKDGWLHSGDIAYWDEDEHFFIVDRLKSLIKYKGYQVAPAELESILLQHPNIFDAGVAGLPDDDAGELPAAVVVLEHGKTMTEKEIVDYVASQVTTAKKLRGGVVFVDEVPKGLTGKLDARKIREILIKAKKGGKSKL
#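 Inhibitors were tested against purified firefly luciferase in a biochemical, low-substrate format (both substrates at 10uM) and luminescence measured with a CCD imager.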
# NPR1 antag = human Npr1 receptor antagonism; P16066; HEK293 hNpr1 GloSensor cGMP, ANP-stimulated luminescence; Potency, µM (series often up to 46.3 µM), inactives show at the highest dose activity change, negative = inhibition, most hits filed as inhibitors; 76,000 compounds, 1.6% hits; calls by dose curve; further: nearly all actives have a fitted effect of over 60% in size
#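 HEK293 cells stably expressing human Npr1 and cGMP GloSensor pGS-40F, loaded 2 h with 2% GloSensor reagent, given compound 30 min at room temperature. Luminescence read before and 20 min after 0.1 nM hNppA.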
# The depositor's hits bear a star; i = inactive; ? = inconclusive; / = no result given; [ ] = another dose, or the depositor's remark. Unless noted, the call rests on the fitted dose curve; in most records, active means well fitted curve in the direction sought with a large enough effect; inconclusive means small, poorly fitted or top-dose-only effect, or another doubt; inactive means no such curve, though single readings can be large; an effect the other way counts as inactive or inconclusive. On the % scale 0 is the no-effect control and ±100 the full control effect; potency means the concentration at half of the fitted maximal effect.
SMILES,HEK cytotox,3T3 cytotox,Luciferase inh,NPR1 antag
CC(C)CNC(=O)c1ccc2nc(-c3ccnc(Cl)c3)oc2c1,i,-13%,/,/
O=C1NC2(CCCN(Cc3ccsc3)C2)COc2ccccc21 (centres undefined),79µM*,40µM*,i,-21%[70.6 µM]
O=C1c2c(nc(COc3ccc4c(c3)OCO4)n2Cc2ccccc2)NCCN1Cc1ccccc1,45µM*,25µM*,i,?
COc1cccc(CNC(=O)Cn2c(N3CCc4ccccc4C3)nc(C)cc2=O)c1,45µM*,-44%,i,-4%
CCCCc1ccc(NC(=O)CN2C(=O)NC(c3ccccc3OCC)C3=C2COC3=O)cc1 (centres undefined),32µM*,32µM*,i,-2%
O=C(NCCc1ccc(Cl)cc1)C1CCc2nnc(-c3ccc(F)cc3)n21 (centres undefined),-25%,-14%,/,/
N#Cc1ccc(C(=O)N2CCC(c3n[nH]c(=O)n3-c3ccccc3)CC2)cc1,1%,-8%,i,3%
CCOc1cc(C(=O)NC2CCN(c3cc(-c4ccccc4)[nH]n3)CC2)cc(OCC)c1OCC,45µM*,?,i,-1%
O=C1COc2ccc(OCc3ccccc3)nc2CN1Cc1ccc(F)cc1,?,?,?,-25%[70.6 µM]
CCN1c2cc(C(=O)N3CCN(c4ccccn4)CC3)ccc2C(=O)N2CCCCCC21 (centres undefined),?,?,i,-13%
COc1ccc(C(=O)N2CCC3(CC2)NCCc2c3[nH]c3ccccc23)cc1F,13µM*,?,i,0%
O=C(NC1CCCC1)c1cc(-c2cccc(C(F)(F)F)c2)c2cccn2n1,40µM*,?,/,/
COc1cccc(C(=O)NCCn2ccn3nc(-c4ccc(C)c(C)c4)cc3c2=O)c1,-20%,-9%,?,-19%
CCOc1ccccc1CN1CCC2(CCN(Cc3ccc(F)cc3)CC2)Oc2ccccc21,-26%,?,i,16%
O=C(NCc1ccccn1)c1ccc2nnc(Cc3ccc(Cl)cc3)n2c1,i,-21%,/,/
COc1ccc(OCC2(C)COc3ccc(C(=O)Nc4ccn(C)n4)cc3N2)cc1 (centres undefined),?,?,?,18µM*
C[S+](=O)([O-])N1CC2(CCN(Cc3ccccn3)CC2)Cc2ccccc21,-14%,-10%,/,/
CN(C)c1ccc(CN2CC[C@H](c3nc4ccc(C(F)(F)F)cc4[nH]3)C2)cc1,32µM*,32µM*,i,?
Cn1ncc2c(C(=O)NCc3ccc(C(F)(F)F)cc3)cc(-c3ccccc3C(F)(F)F)nc21,18µM*,?,/,/
O=C(NCc1ccc2c(c1)OCO2)c1nc2cccnc2n(Cc2ccccc2)c1=O,79µM*,?,/,/
O=C(Cc1ccc(F)cc1)N1CCC2(CC1)CCN(CCc1ccccc1)c1ccccc1O2,45µM*,?,i,21%
CCCCN1CCN(C(=O)C2CCCN(c3cnn(Cc4ccccc4)c(=O)c3)C2)CC1 (centres undefined),?,-15%,i,-1%
CCNC(=O)C1C(c2cccc(NC(=O)c3ccccc3)c2)OC(=O)N1Cc1ccc(C)cc1 (centres undefined),?,?,i,-19%
Cc1noc(C2CC3(CCN(C(=O)CC4CCCCC4)CC3)CN2C)n1 (centres undefined),?,-26%,/,/
CCc1nc2c(c(-c3ccc(OC)cc3)n1)CCN(C(=O)c1ccccc1F)CC2,-19%,40µM*,/,/
SMILES,HEK cytotox,3T3 cytotox,Luciferase inh,NPR1 antag
COc1cccc(CNC(=O)C2CCCN(c3nccc(Nc4ccccc4OC)n3)C2)c1 (centres undefined),?,32µM*,/,/
Cc1cc(C)cc(-c2ccc(CN3CCCC(NC(=O)c4ccccn4)C3)cc2)c1 (centres undefined),?,14µM*,/,/
NC(=O)c1cccc(-c2cc(-c3ccncc3)c3cncn3c2)c1,?,35µM*,i,2%[70.6 µM]
O=C(c1cccc(Cl)c1)N1CCCC(C(=O)N2CCC(c3nc4ccncc4[nH]3)CC2)C1 (centres undefined),-27%,?,/,/
C[C@@]12CO[C@@H](Cc3ccccc3)O[C@@H]1CC[C@]1(C)C2CC[C@@H](O)[C@H]1CC(=O)NCc1ccccc1 (some centres undefined),?,?,i,-4%
COc1ccc2[nH]c3c(c2c1)CCNC31CCN(C(=O)c2cnc(C)cn2)CC1,?,-3%,i,9%
NC(=O)C1(N2CCCCC2)CCN(c2nccc(-c3ccccn3)n2)CC1,0%,-26%,i,0%
COc1cccc(-c2ccc(C(=O)NCCN[S+](=O)([O-])c3ccccc3)cc2)c1,45µM*,?,/,/
